# Experimental data: publication PMC4552634, “A New Set of Chemical Starting Points with Plasmodium falciparum Transmission-Blocking Potential for Antimalarial Drug Discovery” (PLoS ONE, 2015)
# The campaign covered roughly 13,000 compounds. About 3,200 (25%) showed an effect of 50% or more. The list shows a part of the results.
# System: P. falciparum stage V gametocytes
# Parameters: BacTiter-Glo ATP luminescence viability of purified stage V gametocytes in 384-well plates, per cent inhibition versus DMSO
# Settings: 48 h, 5 µM; inhibitor
row,Structure (SMILES),% Inhibition [%]
1,COc1ccc(OCCON)cc1 [TCMDC-123473],14.77
2,CS(=O)(=O)Nc1ccc(OCCCCCCOc2ccc(NS(C)(=O)=O)cc2)cc1 [TCMDC-137531],17.32
3,CCCCCCCc1cc(=O)c2ccccc2[nH]1 [TCMDC-132026],46.19
4,Cn1ccnc1CNC(=O)c1ccc(-c2cccc(-c3nc4cc(F)ccc4[nH]3)c2)cc1 [TCMDC-132354],-5.334
5,Cc1ccccc1CN1CCCN(Cc2ccc(C(=O)Nc3ccc(C(C)(C)C)cc3)cc2)CC1 [TCMDC-136429],-4.144
6,COC(=O)c1ccc2nc(-c3ccc(/C=C/C(=O)NC4CCN(Cc5ccccc5)CC4)cc3)[nH]c2c1 [TCMDC-140446],84.95
7,CC(C)Oc1cc2c(cc1NS(=O)(=O)c1ccc(-c3ccc(Cl)s3)cc1F)CCN(C)CC2 [TCMDC-141582],18.13
8,O=C(/C=C/c1ccc([N+](=O)[O-])cc1)N1CCC(NS(=O)(=O)c2cccc(C(F)(F)F)c2)CC1 [TCMDC-139443],-15.57
9,O=C1O[C@H](c2ccccc2)[C@H](c2ccccc2)N(C(=O)OCc2ccccc2)[C@H]1Cc1ccccc1C1CCCC1 [TCMDC-137303],5.453
10,COc1ccc(-c2ccc(CN(C)C3CCC(NC(=O)c4cc5ccccc5[nH]4)CC3)cc2)cn1 (stereo not shown) [TCMDC-132893],48.26
11,CNCCNCc1cccc(-c2ccc(-c3nc4ccc(C(F)(F)F)cc4[nH]3)cc2)c1 [TCMDC-132834],79.7
12,CC(C)CCNC(=N)Nc1ccc(OCCCCCOc2ccc(NC(=N)NCCC(C)C)cc2)cc1 [TCMDC-137614],113.6
13,CCN(CC)CCCOc1ccc(Nc2nccc(-c3c(-c4cccc(NC(=O)c5c(F)cccc5F)c4)nn4ccccc34)n2)cc1F [TCMDC-135920],94.91
14,Cc1oc(-c2cccc(Oc3ccccc3)c2)nc1CN(Cc1cnn(C)c1)C(C)C [TCMDC-124609],-17.42
15,Cc1noc(C)c1-c1cccc(CNCc2cccc(-c3cccc(-c4nc5cc(F)ccc5[nH]4)c3)c2)c1.O=C(O)C(F)(F)F [TCMDC-133064],-20.89
16,O=C(NC1CCCCC1)N(Cc1ccccc1-c1ccc(CNCCc2ccccc2)cc1)C1CCN(Cc2ccccc2)CC1 [TCMDC-140625],106.9
17,COc1cccc(NC(=O)Nc2ccc(C)c(-c3ccc(C(=O)Nc4ccncc4)cc3)c2)c1 [TCMDC-133704],-18.6
18,CC(=O)Nc1ncc(C(=O)Nc2cccc(-c3cccc(-c4nc5ccc(C(F)(F)F)cc5[nH]4)c3)c2)s1 [TCMDC-136918],17.49
19,COc1ccc(C(=O)CCC(=O)N(Cc2ccc(-c3ccc(CNCCc4ccc(S(C)(=O)=O)cc4)cn3)cc2)C2CC3CCC2C3)cc1F (stereo not shown) [TCMDC-141515],-37.66
20,CSC1=NC(=Nc2c(C)cccc2C)C2(CCCCC2)N1c1ccccc1Cl [TCMDC-124143],13.06
